Experimental data as given in the OligoGym collection.

target: NTRK3; experiment: pooled miR-30 sensor sort-seq; sequence = guide strand; conditions: shRNA
Also: reference of the scale not given here.

Sequence | sensor-assay potency score (higher = more potent)
TAGACATCTCTGGACATGCCGA | -0.718
TTGTGGGTCACAGTGATAGGAG | -0.852
TTTGTAGATCTCCTTGATGTTC | -1.01
TAGAACTTGACAATGTGCTCAT | 0.762
TAGACAGTGAGGGCAACACTGG | -1.18
TTAATGTGCTGCACATACGTGT | 0.37
TTCATTCCAAATTTGGACCGTC | 0.838
TAGAGCTCCATGTCCACGGCGT | 0.00985
TTCACTAGCAGATTCGCTCCAA | 0.574
TTGACAGGTTTATATAACGCAA | -0.787

target: NUDT12; experiment: as above; conditions: shRNA

Sequence | sensor-assay potency score (higher = more potent)
TTTAACATTATGAAAACCTGGA | 0.224
TAATAGTATGCTTTTCTCCTTC | 0.381
TATTATTACATTCATTTCCAGT | -0.883
TTAAATATGTAAATCTGCCTGG | 0.199
TATATCTGTGTAGTTCAGCTGA | 0.275
TTAATTTCTGTAGACACTGCTA | 0.0613
TTAACTTGGCAATATCTCCTTC | 0.732
TATATTGACAACTTAAAGGTAA | -0.0673
TAGTAAATTAGCTATATGCTTA | -0.516
TTTCTCTAGAATCTTACTGATT | -0.991
TTTTGCTTTCTCTAGAATCTTA | 0.0347

target: NUDT17; experiment: as above; conditions: shRNA

Sequence | sensor-assay potency score (higher = more potent)
TTCTCGAAGCCCTCCGTCCAGC | -1.17
TTCCACTGCAAGGACAGAGGGT | -0.741
TTTGGGTTTGGTTGGATCCGGG | -0.403
TTGAGGGCAAACTTGGTTCCAG | -0.0646
ATACAGAACAATGTGATGGTAT | 0.6
TAGCAAGACAGTCTTGTCGCTG | -0.0193
TTAGCAAGACAGTCTTGTCGCT | 0.135
TTGTCCTCTGCCATGGTTGGGA | -0.492
TGTTCCATTCTTCCTTTGCTGG | -1.04
AGCAAGACAGTCTTGTCGCTGG | -0.353
TAAGCTGCACTTTTACACGGTG | -0.247
TCTCTGTCCCATCCTCTGCGGC | -1.35

target: NUDT18; experiment: as above; conditions: shRNA

Sequence | sensor-assay potency score (higher = more potent)
TTGCAGGTCTTCCTCCATCACC | -1.52
TAGTTCAACCAGGTGCAGGATG | -0.826
AACTTTTGGGGGTTCATCCTGG | -0.225
ATCACTGTGATCTCGGCCCAGG | -0.975
TCCTCCATCACCTTCCACCAAG | -1.79
TTGATCTCCACCACCAAGTGGT | 0.0788
TTACTCAGCAACGTGCTCCTCC | 0.514
